# Measurements taken from PubChem BioAssay AID588856 (National Center for Advancing Translational Sciences (NCATS), 2011).
# About 3,100 (0.76%) of roughly 410,000 compounds were called active. What follows is part of a selection rich in actives, with near analogues and random picks from the rest. A number with no mark means an inactive call. The call rests on the fitted dose curve; in most records, active means well fitted cell-killing curve with a large enough effect; inactive means no such curve, though single readings can be large or run the other way.
# Experiment: qHTS for Inhibitors of TGF-b: Cytotox Counterscreen
# Settings: HepG2 CAGA-GFP viability, ATP luminescence, 18 h; series mostly up to 46.1 µM; activity change, negative = cytotoxicity: at the top concentration
# Procedure, shortened: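 HepG2 CAGA-GFP cells (1000/well, DMEM with 1% FBS) received compound, then TGF-beta at 500 pg/mL final, and were incubated 18 hours at 37 degrees C. Viability was read by CellTiter-Glo luminescence. Media-only wells were set as complete cell-killing and DMSO as no toxicity.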
# Potency means the concentration at half of the fitted maximal effect.
SMILES,"activity change, negative = cytotoxicity [%]",Potency
O=C(NCc1ccccc1)C1CCN(S(=O)(=O)c2ccc3[nH]c(=O)ccc3c2)CC1,-6.86,
COc1ccc(CCNC(=O)c2cnc3sc(N4CCCCCC4)nn3c2=O)cc1OC,4.28,
FC(F)(F)c1cc(Nc2nc3ccccc3c3nncn23)ccc1Cl,-96.2,
CSc1nnc(NC(=O)c2nc(S(=O)(=O)Cc3ccc(C)cc3)ncc2Cl)s1,,15.8 µM (active)
CCc1ccccc1NC(=O)c1ccc2nc(CCc3ccccc3)oc2c1,-22.8,
N=c1n(CCc2ccccc2)c2ccccc2n1Cc1ccccc1F,3.66,
COCCn1c(SCC(=O)c2cc(C)ccc2C)nc2cc(C(=O)NC3CCCC3)ccc2c1=O,-6.56,
O=C(Cn1c(=O)nc(-c2ccccc2)c2cc(Cl)ccc21)NCc1ccc(Cl)cc1,-12.1,
CCOC(=O)Nc1ccc(S(=O)(=O)N(C)C(C)C)cc1,0.514,
CCc1nc2c(OCc3ccc(Cl)cc3Cl)cccn2c1N(C)C(=O)C(C)C,-112,
Cc1ccc(OCCn2c(CNc3ccccc3C)nc3ccccc32)cc1,-44.5,
C(=Nc1ccc(/C=C/c2ccnc3ccccc23)cc1)Nc1ccc(/C=C/c2ccnc3ccccc23)cc1,-43.2,
CCCCc1nn2c(=O)cc(COC(=O)c3cccc(NC(=O)COc4ccccc4)c3)nc2s1,-3.96,
CC(C)CC[n+]1ccn(C2=C([O-])c3ccccc3C(=O)/C2=N\S(=O)(=O)c2ccccc2)c1,,5.62 µM (active)
CC1CCCCN1S(=O)(=O)c1ccc(F)c(C(=O)Nc2ccccc2C(F)(F)F)c1 (stereo not given),-15,
CCCc1nc2scc(-c3ccc(C)cc3)c2c(=O)n1N,26.8,
CCOc1ccccc1NC(=O)CN1CCCN(Cc2cccc(Cl)c2)S1(=O)=O,-14.1,
CCOc1n[nH]c(-c2ccccc2)n1,-32.4,
Cc1ccccc1Cn1c2ccccc2c2cnn(CC(=O)NCc3ccco3)c(=O)c21,-11.1,
CCn1c(=O)c(=O)[nH]c2c(=O)oc3ccc(S(=O)(=O)Nc4ccc(OC)cc4)cc3c21,0.0878,
Cc1cc(O)ccc1-c1cc(C(=O)NCc2cc(C(F)(F)F)cc(C(F)(F)F)c2)[nH]n1,,12.6 µM (active)
CCc1ccccc1N(C)C(=O)C1CCCN(c2ncnc3onc(-c4ccc(F)cc4)c23)C1 (stereo not given),1.08,
Cc1cccc(-c2nc3ccc(C(=O)NCCN4CCN(C)CC4)cc3nc2-c2cccc(C)c2)c1,,12.6 µM (active)
Nc1nc(N)c(N=O)c(N)n1,-19.7,

SMILES,"activity change, negative = cytotoxicity [%]",Potency
Cc1ccc(N2CC(NC(=O)Cc3cccs3)CC2=O)cc1 (stereo not given),6.69,
CNC[C@H](CC1CCCCC1)NC[C@H](NCCC1CCCC1)[C@H](C)O,,15.8 µM (active)
COc1cc(-c2cc3n(C)c(C)c(CCC(=O)Nc4ccc(F)cc4)c(=O)n3n2)cc(OC)c1OC,2.54,
CN(C)c1ccc(/C=C/c2c3ccccc3nc3ccccc23)cc1,1.81,
COC(=O)CC1Oc2ccccc2-n2cc(-c3ccccc3)nc21 (stereo not given),-5.42,
NC(=O)C1CCN(C(=O)c2cccc(NC(=O)c3nsc4ccccc34)c2)CC1,-18,
CC1=C(C(=O)OCC2CCCCC2)C(c2c(F)cccc2Cl)CC(=O)N1 (stereo not given),1.73,
Cc1ccc(C)c(Cn2c(=O)n(CCC(=O)NCc3ccc4c(c3)OCO4)c(=O)c3sccc32)c1,1.7,
O=C(Oc1ccc(-c2nc(-c3ccccn3)no2)cc1)c1ccccc1,,5.01 µM (active)
O=C1CCC[C@@H]2C[C@@]3(C[C@@H]4CCN1[C@H]24)Nc1ccccc1NC3=NCc1ccccc1,3.95,
OC(CBr)CN1CCCCC1 (stereo not given),,inactive
CCOC(=O)c1cnc2nc(SCc3ccccc3Cl)[nH]n2c1=O,,2.82 µM (active)
Cc1ccccc1CNC(=O)C1CCCN(S(=O)(=O)N(C)c2ccc(F)cc2)C1 (stereo not given),-15.9,
Cc1ccc(C(=O)N2CCc3cc(CNC(=O)c4ccc(Br)cc4)ccc32)cc1,-18,
CN(C)c1ccc(/C=C/c2sc3ccccc3[n+]2CCCCBr)cc1,-31.8,
COCCCNC(=O)c1c(NC(=O)c2cc(=O)c3cc(C)c(C)cc3o2)sc2c1CCCC2,2.12,
Oc1c(Cl)cc(Cl)c(Cl)c1Cc1c(O)c(Cl)cc(Cl)c1Cl,,10 µM (active)
Cc1nnc2n1N=C(c1ccc3c(c1)NC(=O)CO3)CS2,-0.995,
CN(C)c1ccc(/C=C/C=C/c2ccnc3ccccc23)cc1,-45.3,
CN(C)CCCN(C(=O)c1ccc(S(=O)(=O)N2CCCCCC2)cc1)c1nc2ccc(Br)cc2s1,,22.4 µM (active)
O=c1n(Cc2cccc(C(F)(F)F)c2)c2ccccc2c2nc(-c3ccccc3)nn12,-19.5,
O=C(Cc1ccc(Br)cc1)NCCN1CCOCC1,4.13,
COc1ccccc1CN1CCC(CNC(=O)c2cnn(-c3ccccc3Cl)c2C2CCN(C(=O)OC(C)(C)C)CC2)CC1,-60.3,
CCOC(=O)c1ccc(N2C(=O)c3n[nH]c(C)c3C2c2ccc(O)c(OC)c2)cc1 (stereo not given),-22.1,

SMILES,"activity change, negative = cytotoxicity [%]",Potency
Cc1cc(OC(C)C(=O)Nc2sc3c(c2C(N)=O)CCCC3)ccc1Cl (stereo not given),-2.1,
NC(Cc1ccccc1)c1csc(Nc2cc(Oc3ccccc3)ncn2)n1 (stereo not given),,31.6 µM (active)
CC(=O)c1ccc(NC(=O)COc2ccccc2-c2nc(-c3ccccc3)no2)cc1,-1.05,
CCCN1CCC(=O)N(C(CSc2ccc(OC)cc2)Cc2ccccc2)CC1 (stereo not given),-31.2,
CCOC(=O)c1cnc2sccn2c1=O,-1.63,
COc1cc(OC)c(/C=C/c2ccnc3ccccc23)c(OC)c1,-60.5,
Cc1ccc(CS(=O)(=O)c2ncc(Cl)c(C(=O)Nc3nnc(C)s3)n2)cc1,,15.8 µM (active)
Cc1ccc(OCC(=O)Nc2ccc(NC(=O)c3cccs3)cc2)c(C)c1,,1.12 µM (active)
COc1ccc(CCC(=O)NCCc2csc(-c3ccc(Cl)cc3)n2)cc1,-32.7,
CCCCC(=O)N(C)c1c(CC)nc2c(OCc3ccc(S(C)(=O)=O)cc3)cccn12,-22.7,
COc1ccc(Cl)cc1NC(=O)C(C)Sc1nc2c(c(=O)[nH]1)CCCC2 (stereo not given),-11.4,
CC(=O)Nc1c(C)nn(-c2ccccc2)c1N1CCC(C(=O)Nc2cc(Cl)ccc2C)CC1,-7.86,
COc1ccc(-c2nc3sc(CCNC(=O)C(C)(C)C)c(C)n3n2)cc1,-8.78,
CN(C(=O)CSc1nc2ccc(NC(=O)COc3ccccc3)cc2s1)c1ccccc1,-19.4,
CCCC[C@@H]1CN=C(N)N1CCc1cc(C(F)(F)F)cc(C(F)(F)F)c1,,15.8 µM (active)
Cc1ccc(C(=O)CC2(O)C(=O)N(CCc3ccccc3)c3ccc(Br)cc32)cc1 (stereo not given),-109,
COc1ccc(Cn2c(C(=O)O)c(CNCCc3cccs3)c3ccc(OC)cc32)cc1,-6.96,
CCC(C)Nc1oc(-c2ccc(COc3ccc(Cl)cc3)o2)nc1C#N (stereo not given),-37.5,
Cc1nc2c(c(C)nn2-c2ccccc2)c(C)c1CCC(=O)NCCc1ccc(Cl)cc1,0.163,
Cc1ccccc1CN1CCC(CNC(=O)c2c(C)oc3ncnc(N4CCCCC4)c23)CC1,-36.1,
CCOc1ccc(C(=O)Nc2ccc3nc4c(c(Nc5ccccc5OC)c3c2)CCCC4)cc1,-37.6,
NC(c1csc(NC(=O)Nc2cccc(C(F)(F)F)c2)n1)C1CCCCC1 (stereo not given),,8.91 µM (active)
O=C(NCc1ccc(Cl)cc1)c1ccc2c(c1)nnn2C1CCCC1,-20,
CCOc1ccc(NC(=O)CN(Cc2ccccc2)S(=O)(=O)c2ccc(Cl)cc2)cc1,-26.9,

SMILES,"activity change, negative = cytotoxicity [%]",Potency
COc1ccc(CNC(=O)c2ccc3c(O)c(S(=O)(=O)c4ccccc4)c(=O)[nH]c3c2)cc1,-34.6,
CCc1ccc(NC(=O)CN2C(=O)C(c3ccccc3)=NC23CCCCCC3)cc1,-29.3,
Brc1ccc2c(c1)NC(c1cccnc1)=NC(c1ccccc1)=N2,-0.338,
Oc1cccc2cc(-c3ccncc3)cnc12,,2.82 µM (active)
O=C(Nc1ccc(Cl)cc1)c1cnn2c1NC(=C1CC1)C=C2C(F)F,8.6,
Cc1cccc(NS(=O)(=O)c2ccc(-c3cnc(C4CC4)o3)cc2)c1,-18.6,
NC(=O)Nc1ccc(/C=C/c2ccnc3ccccc23)cc1,-31.3,
Cc1ccccc1-c1nc2cc(NC(=O)c3cccc(OCCC(C)C)c3)ccc2o1,2.29,
CCC(C)N(c1ccc(/C=C/c2ccnc3ccccc23)cc1)C(C)CC (stereo not given),-3.27,
O=C1CN(Cc2ccccc2)S(=O)(=O)c2ccccc21,-3,
c1ccc2cc3c(NCCN4CCOCC4)ccnc3cc2c1,,3.55 µM (active)
O=C(c1ccc(CN2CCOCC2)cc1)N1CCN(c2ccccc2F)CC1,,3.16 µM (active)
CC(=O)c1cc(CN2CCC(C(=O)Nc3cccc(-c4cscn4)c3)CC2)cs1,-31.8,
COc1ccc(N2CCN(CCNC(=O)c3nnc(Cc4c(F)cccc4Cl)o3)CC2)cc1,-11.4,
CCOc1ccc(N(Cc2ccccc2)C(=O)c2nc(SCC)ncc2Cl)cc1,-60.2,
COc1ccc(-c2cc(C(=O)NCc3cc(OC)c(OC)c(OC)c3)[nH]n2)cc1,-6,
Cc1ccc(S(=O)(=O)N(CCCN(C)C)Cc2ccc3c(c2)OCO3)cc1,-7.76,
CC(C)Cn1c(=O)c2ccccc2n2c(-c3cccc(Cl)c3)nnc12,-27.9,
CCCSc1ncc(Cl)c(C(=O)Nc2c(C(=O)Nc3ccccc3)oc3ccccc23)n1,0.304,
CCOC(=O)Nc1ccc2c(c1)N(C(=O)CN1CCN3CCCC3C1)c1ccccc1CC2 (stereo not given),-21.2,
CCOc1cc(C2c3c(-c4ccc(Br)cc4)n[nH]c3C(=O)N2c2ccc(Cl)cc2)ccc1O (stereo not given),,10 µM (active)
Fc1ccc(Nc2nc(SCc3ccccc3Cl)nc3ccccc23)cc1,,17.8 µM (active)
O=C(Cn1ncn2nc(-c3cccs3)cc2c1=O)NCc1cccc(Br)c1,-4.13,
